# Screening data from PubChem.
# Compounds with a hit are over-represented: about 2.4% of the library has one in this group of screens.
# CHT block: inhibits the human high affinity choline transporter. AID 488975. B-score at 10 µM. 0.86% of 310,000 active. Q9GZV3. CHT-expressing cells, membrane potential dye, choline response; stronger effect = lower value;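 active means B-score over 3 SD under the library average, and starting fluorescence ratio not unusually high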;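 further: choline stimulus applied at its EC90 after an EC20 pre-addition; B-score computed on integrated fluorescence ratio after choline addition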
# CHT PAM: allosteric activators of human choline transporter CHT | CHT-expressing cells, membrane potential dye, choline EC20; stronger effect = higher value; LV-AA mutant CHT in HEK293 cells | B-score at 10 µM | 0.49% of 310,000 active | AID 488977;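 active means initial fluorescence not abnormally high and integrated response B-score, plate-corrected, over 3 SD above library mean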
# ANO1 activ: mouse TMEM16A channel activation, primary screen; Q8BHY3; HEK293 TMEM16A/YFP-H148Q/I152L, iodide quench fluorescence; stronger effect = lower value; B-score at 10 µM; 0.3% of 340,000 active; AID 623877;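 active means fluorescence-ratio B-score plate-corrected deviation score at least 3 library SD below zero, with starting fluorescence score within 5 deviations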;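 further: channel opened by trigger with iodide after compound preincubation; score built on the fluorescence ratio of max minus min over baseline; more negative score means more quench and so TMEM16A activation or potentiation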
# ANO1 block: mouse TMEM16A channel inhibition, primary screen; HEK293 TMEM16A/YFP iodide influx fluorescence, ionomycin; normalized B-score (activity score, 25-100; higher = stronger inhibition) at 10 µM; AID 588511; Q8BHY3; 1.2% of 310,000 active;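 active means ratio plate-corrected score three or more library SD toward inhibition, starting fluorescence score within five deviations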;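 further: score derived from kinetic fluorescence span divided by baseline fluorescence per well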
# TMEM16A reconf: re-confirmation of mouse TMEM16A chloride channel inhibitors; inhibition, % at 10 µM; HEK293 TMEM16A/YFP-H148Q, iodide quench fluorescence; ionomycin added to raise cell calcium; AID 652189; shares compounds with ANO1 block; 39% of 2,300 active;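 active means mean duplicate percent inhibition, scaled so buffer wells are 0 and the reference blocker 100, over three buffer SD above buffer mean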
# HEK293 Ca mobil: alters calcium mobilization in TMEM16A HEK293 cells, counter-screen. shares compounds with ANO1 block. TMEM16A/YFP HEK293, Fluo4 calcium mobilization. calcium response (% of ionomycin), % at 10 µM. 2% of 2,300 active. AID 652231;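 active means duplicate-averaged calcium signal over 20% of the ionomycin maximum, relative to buffer baseline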;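 further: each well's signal is peak minus trough fluorescence divided by its pre-addition baseline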
# YFP-HEK293 quench: counter-screen for TMEM16A inhibitors: effect in parental YFP-HEK293 cells | shares compounds with ANO1 block | iodide YFP quench, ionomycin | YFP ratio F(max-min)/F0 at 10 µM | 2,300 tested, under 10 active;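 active means yellow fluorescent protein signal ratio exceeding the buffer control mean by over 5 SD of those controls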;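 further: ratio is mean of duplicate wells from kinetic YFP trace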
# ClC-1 inh: rat ClC-1 inhibition, TMEM16A specificity screen | ratio percent, % at 10 µM | CHO ClC-1-YFP, iodide influx fluorescence quench; iodide control reads 0, buffer control 100 | 2,300 tested, under 10 active | AID 652236 | shares compounds with ANO1 block;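 active means duplicate-mean ratio percent above the mean of iodide-only control wells, which defines zero, plus 5 of their SD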;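 further: higher percent means stronger block of ClC-1 iodide influx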
# Target sequence (P35524 whole entry, looked up): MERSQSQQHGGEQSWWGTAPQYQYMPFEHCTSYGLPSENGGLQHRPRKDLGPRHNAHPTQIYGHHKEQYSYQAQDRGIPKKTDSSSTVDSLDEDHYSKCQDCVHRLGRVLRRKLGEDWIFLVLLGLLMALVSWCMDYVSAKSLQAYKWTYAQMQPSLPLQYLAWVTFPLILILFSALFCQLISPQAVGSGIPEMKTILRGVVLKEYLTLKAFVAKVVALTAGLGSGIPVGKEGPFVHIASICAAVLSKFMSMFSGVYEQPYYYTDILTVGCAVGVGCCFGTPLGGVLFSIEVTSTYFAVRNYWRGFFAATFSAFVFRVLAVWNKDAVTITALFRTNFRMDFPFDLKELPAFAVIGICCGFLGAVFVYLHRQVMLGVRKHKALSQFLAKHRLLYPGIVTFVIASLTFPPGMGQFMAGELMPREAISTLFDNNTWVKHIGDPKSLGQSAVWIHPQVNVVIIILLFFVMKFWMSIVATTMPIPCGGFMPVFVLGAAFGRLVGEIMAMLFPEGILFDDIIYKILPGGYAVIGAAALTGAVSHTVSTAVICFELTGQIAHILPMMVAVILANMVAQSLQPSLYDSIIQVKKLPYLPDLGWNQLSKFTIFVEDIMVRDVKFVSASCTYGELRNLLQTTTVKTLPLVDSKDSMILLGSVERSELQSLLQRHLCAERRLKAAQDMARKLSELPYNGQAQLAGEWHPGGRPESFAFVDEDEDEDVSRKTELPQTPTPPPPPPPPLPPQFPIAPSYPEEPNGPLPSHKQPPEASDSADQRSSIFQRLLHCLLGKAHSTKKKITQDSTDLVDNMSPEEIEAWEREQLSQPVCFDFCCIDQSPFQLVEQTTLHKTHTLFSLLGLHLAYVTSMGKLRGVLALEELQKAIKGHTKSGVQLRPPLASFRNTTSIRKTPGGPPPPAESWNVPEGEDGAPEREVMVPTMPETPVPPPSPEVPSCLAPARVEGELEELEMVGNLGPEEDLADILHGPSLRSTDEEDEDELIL
# A number is an active result; . = inactive; / = no result shown.
SMILES,CHT block,CHT PAM,ANO1 activ,ANO1 block,TMEM16A reconf,HEK293 Ca mobil,YFP-HEK293 quench,ClC-1 inh
CCN(CC)C(=O)COc1ccc2oc(C)c(C(=O)OC(C)C)c2c1,.,.,.,.,.,.,.,.
COc1ccc(NC(=O)c2cccc(S(=O)(=O)N3CCc4ccccc43)c2)cn1,.,.,.,25,.,.,.,.
CC1CCCN(S(=O)(=O)c2ccc(C(=O)Nc3nnc(-c4ccccc4Cl)o3)cc2)C1 (stereo unspecified),.,.,.,100,22.5%,.,.,.
CCOc1ccccc1N(CC(=O)NCC1CCCO1)C(=O)CNS(=O)(=O)c1ccccc1 (stereo unspecified),.,.,.,.,/,/,/,/
CCN(CC)S(=O)(=O)c1cc(C(=O)Nc2ccncc2)ccc1Cl,.,.,.,100,.,.,.,.
Cc1cccc(C)c1NC(=O)C(=O)NCCc1c[nH]c2ccccc12,.,.,.,.,/,/,/,/
Cc1ccc(C(=O)N/N=C/c2cn(Cc3ccccc3)c3ccccc23)cn1,.,.,.,25,.,.,.,.
CCN(CC)S(=O)(=O)c1cccc(NC(=O)COc2ccc(Cl)cc2Br)c1,.,.,.,25,.,.,.,.
Cc1ccc2nc(C)c(CN3CCN(c4ccc([N+](=O)[O-])cc4Cl)CC3)n2c1,.,.,.,25,18%,.,.,.
CCOc1ccc(-n2ccnc2SCC(=O)NCc2ccc3c(c2)OCO3)cc1,.,.,.,100,20%,.,.,.
COc1cc(C(=O)NCCOc2ccccc2)c(Br)c(OC)c1OC,.,.,.,25,.,.,.,.
O=C(CN1C(=O)NC2(CCCc3ccccc32)C1=O)Nc1ccccc1OC(F)F (stereo unspecified),/,/,.,/,/,/,/,/
CCNC(=O)c1ccc(C23CC4CC(CC(C4)C2)C3)o1,.,.,.,.,/,/,/,/
O=C(COc1ccc(C(=O)O)cc1)Nc1cccc(C(F)(F)F)c1,.,.,.,.,/,/,/,/
Cc1ccc(-n2cccn2)c(CN2CCCC(C(=O)c3sccc3C)C2)c1 (stereo unspecified),.,.,.,.,/,/,/,/
O=C(c1ccccc1)C1CCN(C(=O)C2CCC(=O)N(Cc3ccccc3F)C2)CC1 (stereo unspecified),.,.,.,.,/,/,/,/
Cc1ccc(-c2noc(CSc3nnnn3C3CCCCC3)n2)cc1,.,.,.,100,29.5%,.,.,.
CN(c1ccccc1)S(=O)(=O)c1cccc(NC(=O)CSc2nnc(N)s2)c1,.,.,.,100,35.0%,.,.,.
C=CCNC(=O)C1CC(=O)N(c2ccc(Br)cc2)C1 (stereo unspecified),.,.,.,.,/,/,/,/
CCOC(=O)c1c(-c2ccc(-c3ccccc3)cc2)csc1NC(=O)C1C2CCC(O2)C1C(=O)O (stereo unspecified),.,.,.,100,70.0%,.,.,.
CN(CC(=O)Nc1cccc(S(=O)(=O)N2CCCC2)c1)CC(=O)Nc1ccc(Cl)c(C(F)(F)F)c1,.,.,.,25,.,.,.,.
CCOC(=O)c1c(NC(=O)C(C)N2CCN(C(=O)c3ccco3)CC2)sc2c1CCCC2 (stereo unspecified),.,.,.,25,.,.,.,.
CCOc1cc(CNCc2cc(OC)cc(OC)c2)ccc1OC,.,.,.,.,/,/,/,/
Cc1noc(C)c1C(=O)NCCCN1CCCC1=O,.,.,.,.,/,/,/,/
CCOC(=O)C1CCN(C(=O)c2cc(C)n(C(C)(C)C)n2)CC1,.,.,.,.,/,/,/,/
SMILES,CHT block,CHT PAM,ANO1 activ,ANO1 block,TMEM16A reconf,HEK293 Ca mobil,YFP-HEK293 quench,ClC-1 inh
Cc1ccc(CSCC2Nc3ccc(C(=O)N4CCN(c5cccc(C)c5)C(C)C4)cc3NC2=O)cc1 (stereo unspecified),.,.,/,.,/,/,/,/
CCC(C)Sc1ccc([C@H]2N[C@@](Cc3ccccc3)(C(=O)OC)[C@H]3C(=O)N(CC)C(=O)[C@@H]23)cc1 (stereo partly specified),.,.,.,.,/,/,/,/
N#CCc1ccc(NS(=O)(=O)c2ccc(C3CCCCC3)cc2)cc1,.,.,.,25,34%,.,.,.
O=C(COC(=O)C1CCN(c2ccc(C(F)(F)F)cn2)CC1)Nc1ccc(Cl)cc1,.,.,.,.,/,/,/,/
Cc1ccnc(NC(=S)N2CCN(c3cccc(C(F)(F)F)c3)CC2)c1,.,.,.,25,18.0%,.,.,.
COc1ccccc1N1CCN(C(=O)c2sc3nc(-c4ccc(F)cc4)cn3c2C)CC1,.,.,.,25,.,.,.,.
COc1ccc(CCNS(=O)(=O)CCNC(=O)c2ccc3c(c2)OCO3)cc1,.,.,.,.,/,/,/,/
CC1(C)C[C@@H]2C[C@@](C)(CN2C(=O)c2cc(COc3cccc(C(F)(F)F)c3)on2)C1,.,.,.,25,.,.,.,.
CN(C)CCN(Cc1ccccc1)c1ccnc(N(C)C)c1C#N,.,.,.,.,/,/,/,/
Cc1cc(NC(=O)CCC(=O)N(Cc2ccccc2)C(C(=O)NC2CCCC2)c2ccco2)no1 (stereo unspecified),.,.,.,.,/,/,/,/
CCC(C)(C)C(=O)Nc1ncc(S(=O)(=O)c2ccc([N+](=O)[O-])cc2)s1,.,.,.,25,28%,.,.,.
Cc1ccc(C(=O)N2CCc3cc4c(cc3C2C)OCCCO4)cc1 (stereo unspecified),.,.,.,.,/,/,/,/
CC1(C)c2cc(O)ccc2OC1N1CCOCC1 (stereo unspecified),.,.,.,25,.,.,.,.
CC(C)Nc1nnc(SC(C)C(=O)NCc2ccc3c(c2)OCO3)s1 (stereo unspecified),.,.,.,.,/,/,/,/
Cc1ccc(CNC(=O)CN(Cc2ccccc2)S(C)(=O)=O)cc1,.,.,.,.,/,/,/,/
CC1CCCN(C(=O)C(=O)c2cn(CC(=O)N3CCCCCC3)c3ccccc23)C1 (stereo unspecified),.,.,.,.,/,/,/,/
Cc1ccc(CNC(=O)CCNS(=O)(=O)c2cccc3nsnc23)cc1,.,.,.,100,.,.,.,.
CCOC(=O)c1c(NC(=O)c2cc(CC(C)C)on2)sc(C(C)=O)c1C,.,.,.,.,/,/,/,/
COc1ccc(/C=N/NC(=O)c2cccnc2)cc1COc1ccc([N+](=O)[O-])c(C)c1,.,.,.,25,22.5%,.,.,.
CCOc1ccc(OCc2ccc(C(=O)N3N=C(C(F)F)CC3(O)C(F)F)o2)cc1 (stereo unspecified),.,.,.,25,.,.,.,.
C[C@H](O)C(=O)C1=Nc2c(nc(N)[nH]c2=O)NC1,.,.,.,.,37.0%,89.0%,.,.
Cc1cc(C)n2nc(CNS(=O)(=O)c3ccc(F)c(C)c3)nc2n1,.,.,.,.,/,/,/,/
C[n+]1cccc2cccc([O-])c21,/,/,.,/,/,/,/,/
